# Key:
# [1] = biological target: Serine/threonine-protein kinase PAK 6 (Homo sapiens) (UniProt Q9NQU5); settings: at 1 µM;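 also: values are mean percent inhibition of PAK6 kinase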
# [2] = tested on: Tyrosine-protein kinase ABL1 (Homo sapiens), P00519 [E255K]; settings: at 0.1 µM
# [3] = tested on: Tyrosine-protein kinase ABL1 (Homo sapiens), P00519 [E255K]; settings: at 1 µM
# [4] = tested on: Tyrosine-protein kinase ABL1 (Homo sapiens), P00519 [H396P]; settings: at 0.1 µM
# [5] = tested on: Tyrosine-protein kinase ABL1 (Homo sapiens), P00519 [H396P]; settings: at 1 µM
# [6] = tested on: Tyrosine-protein kinase ABL1 (Homo sapiens), P00519 [M351T]; settings: at 0.1 µM
# [7] = tested on: Tyrosine-protein kinase ABL1 (Homo sapiens), P00519 [M351T]; settings: at 1 µM
# [8] = tested on: Tyrosine-protein kinase ABL1 (Homo sapiens), P00519 [Q252H]; settings: at 0.1 µM
# [9] = tested on: Tyrosine-protein kinase ABL1 (Homo sapiens), P00519 [Q252H]; settings: at 1 µM
# [10] = tested on: Tyrosine-protein kinase ABL1 (Homo sapiens), P00519 [T315I]; settings: at 0.1 µM
# Chain of Serine/threonine-protein kinase PAK 6 (Homo sapiens) (Q9NQU5 whole entry, looked up): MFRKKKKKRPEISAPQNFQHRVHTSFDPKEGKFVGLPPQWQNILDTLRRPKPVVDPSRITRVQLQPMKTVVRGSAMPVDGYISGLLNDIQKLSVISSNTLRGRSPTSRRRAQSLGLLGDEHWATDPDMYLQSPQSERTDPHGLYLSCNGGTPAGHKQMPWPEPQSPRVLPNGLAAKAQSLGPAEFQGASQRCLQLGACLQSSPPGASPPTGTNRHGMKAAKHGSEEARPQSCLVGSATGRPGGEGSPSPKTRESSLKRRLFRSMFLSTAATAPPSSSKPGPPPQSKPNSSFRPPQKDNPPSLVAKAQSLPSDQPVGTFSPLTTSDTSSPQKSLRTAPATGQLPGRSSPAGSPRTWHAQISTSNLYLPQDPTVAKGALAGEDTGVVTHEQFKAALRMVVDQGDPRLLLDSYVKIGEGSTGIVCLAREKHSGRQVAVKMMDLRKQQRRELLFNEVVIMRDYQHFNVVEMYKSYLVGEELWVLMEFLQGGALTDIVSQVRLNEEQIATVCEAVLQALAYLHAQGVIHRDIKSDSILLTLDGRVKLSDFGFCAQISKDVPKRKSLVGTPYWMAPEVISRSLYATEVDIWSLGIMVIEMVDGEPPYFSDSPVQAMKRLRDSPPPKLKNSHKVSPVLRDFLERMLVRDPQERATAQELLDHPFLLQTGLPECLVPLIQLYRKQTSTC
Compound,inhibition [1] [%],inhibition [2] [%],inhibition [3] [%],inhibition [4] [%],inhibition [5] [%],inhibition [6] [%],inhibition [7] [%],inhibition [8] [%],inhibition [9] [%],inhibition [10] [%]
NCc1ccc(-n2c(-c3nonc3N)nc3cnccc32)cc1,-0.18,3.58,2.62,5.81,0.32,3.87,0.32,4.57,1.69,2.95
COc1cc2ncn(-c3cc(OCCc4ccccc4)c(C(N)=O)s3)c2cc1OC,-0.86,-1.76,6.39,2.33,10.4,-0.05,11.6,0.95,10.7,1.49
NS(=O)(=O)c1ccc(Nc2cc(-c3ccc(O)c(F)c3)n[nH]2)cc1,-3.83,1.72,14.8,2.42,27.3,4.46,30.5,1.52,20,0.21
O=C1Nc2ccc(I)cc2C1=Cc1cc(Br)c(O)c(Br)c1,,1.89,6.01,4.06,6.63,1,4.74,3.44,7.29,2.84
O=C(Nc1n[nH]c2nc(-c3ccco3)ccc12)C1CC1,3.45,2.26,5.68,3.89,10.4,4.48,15,4.58,9.24,2.66
NC(=O)c1cc(-c2ccncc2)cc(-c2ccccc2)c1N,-5.82,4.33,30.6,9.63,39.4,5.03,36.6,9.54,38.8,4.26
c1ccc(Oc2ccc(Nc3ncc(-c4ccccc4)o3)cc2)cc1,-7.12,1.57,0.84,2.43,0.51,1.56,1.33,1.3,0.81,1.59
COc1ccc2cc(-c3c(-c4ccncc4)nc(-c4ccc(S(C)(=O)=O)cc4C)n3C)ccc2c1,-3.99,2.69,10.9,5.32,17.9,2.32,18,6.25,22.4,8.12
CN(C)c1ccc2c(c1)/C(=C/Nc1ccc(S(N)(=O)=O)cc1)C(=O)N2,-1.53,2.53,12.8,2.8,14.3,3.86,15.8,4,17.8,3.12
Cc1nnc(-c2ccc(C)c(-c3ccc(C(=O)NCc4ccc(Cl)cc4)cc3)c2)o1,,2.64,6.05,3.3,11.6,-1.14,1.63,2.54,4.45,2.23
COc1cc2ncn(-c3cc(OCc4ccccc4C(F)(F)F)c(C(C)=O)s3)c2cc1OC,-3.04,1.66,4.89,4.51,5.12,1.37,6.24,4.93,4.96,1.88
NC(=O)Cc1ccccc1Oc1nccc(-c2c(-c3ccc(F)cc3)ncn2C2CCNCC2)n1,-1.76,0.8,2.45,0.08,-2.39,-1.54,-1.6,2.24,1.77,1.47
COc1cccc(/C=N/Nc2ncnc3c2cnn3-c2cccc(OC)c2)c1,-7.63,7.5,34.4,9.64,41.8,7.51,42,12.9,54.9,3.28
CS(=O)(=O)CCNCc1cc(-c2cc3c(Nc4ccc(OCc5cccc(F)c5)c(Cl)c4)ncnc3s2)cs1,,2.18,4.04,4.45,5.71,2,5.07,4.77,6.1,4.15
O=C1Nc2ccccc2/C1=C/Nc1ccc(-n2cncn2)cc1,,1.9,9.03,2.67,13.3,1.55,14.5,3.88,13.4,3.25
COc1ccc2ncn(-c3cc(O[C@H](C)c4ccccc4Cl)c(C(N)=O)s3)c2c1,1.83,1.19,2.26,3.99,9.15,0.34,5.61,2.81,4.72,0.33
Fc1ccc(-c2nc3n(c2-c2ccncc2)CCS3)cc1,-7.43,1.52,4.79,2.85,3.2,1.2,4.76,2.91,5.38,1.83

# — ChEMBL document CHEMBL1961873, “Compounds: GSK PKIS; Assays: Nanosyn kinase panel” (2012)
